The subject of test [1] is Wnt5a (protein binding on small-molecule microarray). The experiment in a line: Wnt5a binders on small-molecule microarray, primary screen, biophysical, 635/667 nm fluorescence (AID 1142).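 Further: fluorescence read at 667 nm with signal to noise per printed feature.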 As to conditions: 635 nm fluorescence, higher = more signal.
Test [2] in a line: cell viability in Huh7 cells, primary screen, cytotoxicity control for HCV replication inhibitor project, CellTiter-Glo luminescence, basal, 48 h (AID 1143).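 Further: Huh7 hepatoma cells carrying a hepatitis C replication reporter with no stimulus; test concentration not given here.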 As to conditions: Huh7 HCV replicon, higher = more signal, called active from +8 up or from −8 down. On the technique in general: ATP-based viability assays read luminescence as a measure of living cells.
Test [3] is described as follows: P. aeruginosa biofilm formation inhibitors, primary screen, PAO1 strain, BacTiter-Glo luminescence, LB-PBS (AID 1144). The settings on record: 12 h, higher = more signal.
A short description of test [4]: CREB reporter modulators without forskolin, primary screen, cell-based, PC12, CRE-LacZ reporter, unstimulated (AID 1145). The settings on record: no forskolin, luminescence, 4.5 h, higher = more signal, called active from +8 up or from −8 down.
The nature of test [5]: CREB reporter modulators under forskolin, primary screen, cell-based, PC12, CRE-LacZ reporter, forskolin-stimulated (AID 1146).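 Further: PC12 cells with 6xCRE LacZ reporter stimulated by forskolin 10 µM; beta-galactosidase reporter signal reflecting CREB driven transcription.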 As to conditions: luminescence, 4.5 h, higher = more signal, called active from +8 up or from −8 down.
Test [6] concerns the target Streptavidin (Streptomyces avidinii) (UniProt P22629). The experiment in a line: streptavidin binders on small-molecule microarray, primary screen, artefact control for SMM compound annotation, biophysical, 635/667 nm fluorescence (AID 1147).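 Further: signal reflects streptavidin binding to arrayed compounds as a control protein.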 The settings on record: streptavidin binding, higher = more signal.
Test [7] in a line: small-molecule binders of probe aInhba, primary screen, biochemical, small-molecule microarray, 635/667 nm fluorescence (AID 1148).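 Further: score merges 667nm spot fluorescence with signal-to-noise for antibody binding to printed compounds.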 The settings on record: higher = more signal.
The target in test [8] is Torsin-1A (Homo sapiens) (UniProt O14656). The experiment in a line: torsin A binders from cell lysate, primary screen, small-molecule microarray, wild-type, 635/667 nm (AID 1149). As to conditions: COS7 hTOR1A-WT lysate, 635 nm fluorescence, higher = more signal.
The target is the same in test [9]. The experiment in a line: small-molecule binders of mutant TOR1A in lysate, primary screen, cell lysate, small-molecule microarray, COS7 lysate, 635/667 nm fluorescence (AID 1150).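 Further: score pools 667 nm emission and signal to noise measuring lysate protein binding.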 The settings on record: COS7 hTOR1A mutant lysate, 635 nm fluorescence, higher = more signal.
In test [10] the test system is Sonic hedgehog protein (Shh). The experiment in a line: small-molecule binders of Shh protein, primary screen, biochemical, small-molecule microarray, 635/667 nm fluorescence (AID 1151).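 Further: Shh protein binding to compounds spotted on small-molecule microarray slides; score combines spot fluorescence intensity with signal-to-noise across triplicate slides.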 As to conditions: small-molecule microarray binding, 635 nm fluorescence; higher = more signal.
The nature of test [11]: E. coli DRC41 culture turbidity changes, primary screen, E. coli filamentation inducer project, strain DRC41, OD650, 48 h (AID 1152).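 Further: E. coli MC1000 strain DRC41 lacking acrAB efflux pump and sulA.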 The settings on record: E. coli DRC41 (acrAB sulA), higher = more signal, called active from +8 up or from −8 down.
Test [12] in a line: small-molecule binders of probe aLefty1, primary screen, biochemical, small-molecule microarray, 635/667 nm fluorescence (AID 1153).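 Further: score merges spot fluorescence with signal-to-noise ratio from the scanned slide images.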 The settings on record: higher = more signal.
Test [13] can be described thus: PSAC antagonists in infected red cells, primary screen, cell-based, P. falciparum Indochina, OD700, 1 h (AID 1154). As to conditions: P. falciparum Indochina infected RBC osmotic lysis, higher = more signal, called active from +8 up or from −8 down.
A short description of test [14]: PSAC antagonists in infected red cells, primary screen, cell-based, P. falciparum Indochina, OD700, 2 h (AID 1155).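 Further: lysis reports solute entry through the parasite surface anion channel PSAC; channel blockers reduce lysis of infected cells.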 The settings on record: P. falciparum Indochina infected erythrocytes, osmotic lysis OD700; higher = more signal, called active from +8 up or from −8 down.
The nature of test [15]: osmotic lysis modulators in infected erythrocytes, primary screen, PSAC antagonist project, cell-based, P. falciparum Indochina, OD700, 3 h (AID 1156). As to conditions: higher = more signal, called active from +8 up or from −8 down.
Test [16] can be described thus: PSAC antagonists in infected red cells, primary screen, cell-based, P. falciparum Indochina, OD700, 18 h (AID 1157). As to conditions: P. falciparum Indochina infected erythrocytes, osmotic lysis OD700, 18 h; higher = more signal, called active from +8 up or from −8 down.
Test [17] in a line: modulators of S6 phosphorylation in cells, primary screen, cell-based, A549, cytoblot, luminescence, serum-stimulated (AID 1158).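 Further: serum-stimulated A549 lung adenocarcinoma cells; signal is phosphorylated S6 detected by cytoblot immunostaining with HRP secondary.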 The settings on record: A549 phospho-S6 cytoblot, 5 h, higher = more signal.
Test [18] concerns the target NADPH oxidase 2 (Homo sapiens) (UniProt P04839). The experiment in a line: NOX2-dependent H2O2 signal modulators, primary screen, NOX inhibitor project, cell-based, HEK293-NOX2, PMA-stimulated, Amplex Red fluorescence (AID 1159). Further: test concentration not given here. The settings on record: 45 min, higher = more signal, called active from +8 up or from −8 down.
The target in test [19] is NADPH oxidase 4 (Homo sapiens) (UniProt Q9NPH5). The experiment in a line: NOX4-dependent H2O2 signal modulators, primary screen, NOX inhibitor project, cell-based, HEK293-NOX4, tetracycline-induced, Amplex Red fluorescence (AID 1160). As to conditions: 45 min, higher = more signal, called active from +8 up or from −8 down.
In test [20] the target is NADPH oxidase 5 (Homo sapiens) (UniProt Q96PH1). The experiment in a line: NOX5-dependent H2O2 signal modulators, primary screen, NOX inhibitor project, cell-based, HEK293-NOX5, Amplex Red fluorescence (AID 1161). The settings on record: HEK293-NOX5, ionomycin, 45 min, higher = more signal.

5 compounds from PubChem BioAssay can be followed below.

The structures appear in SMILES notation. Activity calls are given as the source filed them. Unless noted, how the calls were made is not given here.

NADPH oxidase 5 (Homo sapiens), sequence (Q96PH1 whole entry, looked up): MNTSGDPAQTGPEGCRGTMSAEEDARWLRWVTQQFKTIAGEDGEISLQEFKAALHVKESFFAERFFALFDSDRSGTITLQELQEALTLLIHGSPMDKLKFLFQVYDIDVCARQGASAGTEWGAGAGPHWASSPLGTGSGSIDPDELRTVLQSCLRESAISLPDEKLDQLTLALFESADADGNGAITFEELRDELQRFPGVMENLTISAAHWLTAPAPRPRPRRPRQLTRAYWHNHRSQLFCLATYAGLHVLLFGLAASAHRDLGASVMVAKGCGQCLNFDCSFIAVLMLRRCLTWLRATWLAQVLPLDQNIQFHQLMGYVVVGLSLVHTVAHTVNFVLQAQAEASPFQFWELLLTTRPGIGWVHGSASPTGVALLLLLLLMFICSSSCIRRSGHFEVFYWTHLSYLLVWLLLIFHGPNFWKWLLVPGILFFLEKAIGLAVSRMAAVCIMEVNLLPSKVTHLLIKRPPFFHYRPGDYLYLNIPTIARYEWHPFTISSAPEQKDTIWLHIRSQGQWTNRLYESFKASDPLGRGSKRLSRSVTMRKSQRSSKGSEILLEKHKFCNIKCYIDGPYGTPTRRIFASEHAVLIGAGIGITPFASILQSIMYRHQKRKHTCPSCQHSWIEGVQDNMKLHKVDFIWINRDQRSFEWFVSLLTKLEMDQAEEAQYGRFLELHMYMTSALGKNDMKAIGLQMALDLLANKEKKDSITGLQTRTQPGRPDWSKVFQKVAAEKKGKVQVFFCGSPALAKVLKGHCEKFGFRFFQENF
NADPH oxidase 4 (Homo sapiens), sequence (Q9NPH5 whole entry, looked up): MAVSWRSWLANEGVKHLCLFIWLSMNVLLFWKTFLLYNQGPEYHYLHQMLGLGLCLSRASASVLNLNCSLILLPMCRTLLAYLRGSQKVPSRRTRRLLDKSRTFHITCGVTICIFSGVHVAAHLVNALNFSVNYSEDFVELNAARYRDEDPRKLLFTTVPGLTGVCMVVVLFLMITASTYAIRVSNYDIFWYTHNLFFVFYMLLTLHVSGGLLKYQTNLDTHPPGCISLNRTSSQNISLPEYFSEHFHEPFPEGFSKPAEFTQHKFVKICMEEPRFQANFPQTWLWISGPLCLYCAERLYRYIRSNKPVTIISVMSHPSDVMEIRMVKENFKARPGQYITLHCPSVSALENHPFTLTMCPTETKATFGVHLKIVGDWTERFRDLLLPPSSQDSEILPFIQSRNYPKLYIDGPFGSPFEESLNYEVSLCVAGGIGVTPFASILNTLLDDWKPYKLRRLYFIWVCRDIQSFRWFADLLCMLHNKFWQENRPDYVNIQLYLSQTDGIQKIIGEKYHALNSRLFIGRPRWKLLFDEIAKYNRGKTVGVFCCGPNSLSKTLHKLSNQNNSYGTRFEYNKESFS
NADPH oxidase 2 (Homo sapiens), sequence (P04839 whole entry, looked up): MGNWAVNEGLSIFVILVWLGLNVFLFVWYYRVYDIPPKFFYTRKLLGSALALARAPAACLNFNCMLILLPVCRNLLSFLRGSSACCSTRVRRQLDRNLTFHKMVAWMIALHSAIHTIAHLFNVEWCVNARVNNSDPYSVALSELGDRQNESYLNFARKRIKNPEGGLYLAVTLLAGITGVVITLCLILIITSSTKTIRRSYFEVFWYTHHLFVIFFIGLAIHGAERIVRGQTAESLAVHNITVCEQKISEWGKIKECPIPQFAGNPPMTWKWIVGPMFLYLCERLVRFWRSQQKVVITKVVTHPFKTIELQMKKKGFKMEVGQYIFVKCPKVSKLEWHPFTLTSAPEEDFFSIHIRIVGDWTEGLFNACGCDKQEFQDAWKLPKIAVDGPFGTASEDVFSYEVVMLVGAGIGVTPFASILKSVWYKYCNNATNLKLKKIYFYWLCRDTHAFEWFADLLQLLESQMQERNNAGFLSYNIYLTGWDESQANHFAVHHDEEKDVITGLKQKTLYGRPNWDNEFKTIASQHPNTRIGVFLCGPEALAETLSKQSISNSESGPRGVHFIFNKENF
Torsin-1A (Homo sapiens), sequence (O14656 whole entry, looked up): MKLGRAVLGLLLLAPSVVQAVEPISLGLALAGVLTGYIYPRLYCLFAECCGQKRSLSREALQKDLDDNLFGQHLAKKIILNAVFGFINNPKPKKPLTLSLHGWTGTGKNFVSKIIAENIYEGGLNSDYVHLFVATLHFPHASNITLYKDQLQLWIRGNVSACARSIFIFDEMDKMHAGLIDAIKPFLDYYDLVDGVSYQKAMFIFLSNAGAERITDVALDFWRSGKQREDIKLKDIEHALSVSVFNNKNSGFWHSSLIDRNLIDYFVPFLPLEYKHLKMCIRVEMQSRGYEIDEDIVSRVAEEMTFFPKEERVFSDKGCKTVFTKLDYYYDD
Streptavidin (Streptomyces avidinii), sequence (P22629 whole entry, looked up): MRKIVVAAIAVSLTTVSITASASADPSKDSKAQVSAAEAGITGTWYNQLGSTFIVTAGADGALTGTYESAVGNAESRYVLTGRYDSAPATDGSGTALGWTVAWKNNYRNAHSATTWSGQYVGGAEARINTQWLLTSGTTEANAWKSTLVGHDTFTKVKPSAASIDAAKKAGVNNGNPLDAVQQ

For `CCOC(=O)[C@H]1C/C=C/C[C@H](C(=O)OCC)C(=O)O[C@H]2[C@@H](OC)O[C@H](CO)[C@@H](OC(=O)c3ccc(Br)cc3)[C@@H]2OC1=O`, the composite z-score in test [1] was 0.168; in test [6] it was -0.0923; in [7] it was 0.0464; in the test with Torsin-1A (Homo sapiens) [8], 0.441; with Torsin-1A (Homo sapiens) [9], -0.15; in test [10], 0.473. For the same compound, the composite z-score in [12] was -0.0349. For the same compound, the z-score in test [2] is -3.02 (inactive); in test [3] it was -0.79 (inactive); in test [4], 0.342 (inactive); in [5], -0.0314 (inactive); in test [11], -0.365 (inactive); in [13], 2.35 (inactive). For the same compound, the z-score in test [14] is 1.54 (inactive); in [15] it was -0.128 (inactive); in [16], 0.877 (inactive); in [17] it was 0.0379; in test [18], -1.81 (inactive); in [19], -0.145 (inactive). Moreover, the z-score in test [20] was -1.24.
Turning to `C#CCN(C/C=C/c1ccccc1)[C@H](CO)c1ccccc1`, the composite z-score in test [1] is 0.325; in [6], 0.41; in test [7], -0.103; in the test with Torsin-1A (Homo sapiens) [8] it was 0.25; with Torsin-1A (Homo sapiens) [9], 0.294; in test [10], 0.743. Moreover, in [12], the composite z-score was -0.241. In addition, the z-score in test [2] was -3.79 (inactive); in [3] it was -0.192 (inactive); in test [4] it was 1.65 (inactive); in test [5], -0.121 (inactive); in test [11], -1.3 (inactive); in [13] it was 6.86 (inactive). Besides, the z-score is 0.893 (inactive) in test [14]; 0.0025 (inactive) in test [15]; 0.305 (inactive) in test [16]; -0.617 in test [17]; 0.403 (inactive) in [18]; 0.04 (inactive) in [19]. For the same compound, in test [20], the z-score is -3.98.
With `CC(C)CN1C(=O)[C@@]2(c3ccc([N+](=O)[O-])cc3)CC(=O)N(C3CCCCC3)[C@@H]2c2ccc(CO)cc21`, the composite z-score is -0.409 in test [1]; -0.471 in test [6]; -0.237 in test [7]; -1.32 with Torsin-1A (Homo sapiens) [8]; -1.67 with Torsin-1A (Homo sapiens) [9]; -0.939 in test [10]. Moreover, the composite z-score in test [12] was -0.191. Further, the z-score was -0.159 (inactive) in test [2]; -0.927 (inactive) in [3]; -0.502 (inactive) in [4]; 0.241 (inactive) in test [5]; 0.511 (inactive) in [11]; 0.531 (inactive) in [13]. The z-score in test [14] was 0.437 (inactive); in test [15], 0.0909 (inactive); in [16], 0.523 (inactive); in test [17] it was -0.277; in [18], -0.717 (inactive); in [19] it was -0.778 (inactive). Besides, the z-score in [20] is -0.209.
For `COc1cc2c(cc1O)C(c1cccs1)N(Cc1ccc([N+](=O)[O-])o1)CC2` (stereo not given), the composite z-score is 0.207 in [1]; 1.32 in [6]; 0.167 in test [7]; 0.426 with Torsin-1A (Homo sapiens) [8]; -0.155 with Torsin-1A (Homo sapiens) [9]; -0.951 in test [10]. This compound registered a composite z-score in [12] of 0.0161. Moreover, the z-score is -1.37 (inactive) in test [2]; -0.371 (inactive) in test [3]; 0.209 (inactive) in test [4]; -0.543 (inactive) in test [5]; 1.9 (inactive) in test [11]; 25.1 (active) in [13]. Further, the z-score in test [14] was 7.24 (inactive); in test [15], -0.39 (inactive); in test [16], -0.628 (inactive); in [17] it was 1.23; in [18], -4.4 (inactive); in test [19], -2.58 (inactive). In test [20], the z-score is -2.92.
Take `COC(=O)[C@@]1(Cc2ccc(OC)cc2)[C@H]2c3cc(C(=O)N4CCCC4)n(Cc4nc5ccccc5[nH]4)c3C[C@H]2CN1C(=O)c1ccccc1`: the composite z-score in test [1] was 0.704; in test [6], 1.78; in test [7], 0.802; in the test with Torsin-1A (Homo sapiens) [8], 0.0984; with Torsin-1A (Homo sapiens) [9] it was 1.7; in test [10], -0.245. Moreover, in [12], the composite z-score was determined as 0.388. Moreover, the z-score in test [2] is -2 (inactive); in [3], 0.848 (inactive); in [4], -0.182 (inactive); in test [5] it was 0.147 (inactive); in test [11] it was -0.945 (inactive); in [13] it was 6.92 (inactive). Besides, the z-score was 1.2 (inactive) in [14]; 2.04 (inactive) in test [15]; 1.03 (inactive) in test [16]; -0.0242 in [17]; -0.034 (inactive) in [18]; -0.0265 (inactive) in test [19]. For the same compound, in [20], the z-score was -3.27.
